The record followed here is PubChem BioAssay.

Assay [1] is described as follows: antimalarial activity against Dd2 strain (AID 2302;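 active means growth inhibition above 50% at the single 2 µM test dose, taken to imply half-maximal potency below 2 µM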;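 further: 0% = DMSO untreated growth and 100% = chloroquine plus artemisinin killed control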). As to conditions: P. falciparum Dd2 in RBCs, LDH growth readout, 72 h; at 2 µM; hits give high values.
A short description of assay [2]: HepG2 cytotoxicity, primary screen, cytotoxicity control for P. falciparum antimalarial project, cell-based, ATP luminescence (AID 2303;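 active means inhibition above 50%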;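 further: 0% = DMSO wells and 100% = digitonin-killed cells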). Particulars: HepG2 viability, 24-48 h, at 10 µM, hits give high values.
Assay [3] deals with L-lactate dehydrogenase (Plasmodium falciparum (isolate CDC / Honduras)) (UniProt Q27743). Nature of the assay: PfLDH activity inhibition – cell lysate, 3D7 strain, counter-screen for P. falciparum growth inhibition project (AID 2304).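 Further: 0% = vehicle and 100% = reference inhibitor.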 As to conditions: P. falciparum 3D7 crude extract, LDH APAD/NBT absorbance; at 2 µM; hits give high values.
Assay [4] can be described thus: inhibition of 3D7 malaria parasite growth – strain 3D7 (AID 2306).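 Further: 0% = DMSO wells and 100% = chloroquine plus artemisinin control wells.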 As to conditions: P. falciparum 3D7 erythrocytic growth, LDH absorbance, 72 h; at 2 µM; hits give high values.
The target in assay [5] is Calcium-dependent protein kinase 1 (Plasmodium falciparum (isolate 3D7)) (UniProt P62344). The experiment in a line: PfCDPK1 kinase inhibitors, biochemical, TCAMS library (AID 1159585; cut-off not given, nearly all actives have IC50 up to about 0.98 µM;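 further: inhibitors leave more ATP so luminescence rises with inhibition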). Particulars: recombinant PfCDPK1, Kinase-Glo ATP depletion luminescence.
For assay [6], the target named is Plasmodium falciparum protein kinase 6 (PK6, PF3D7_1337100) (UniProt Q8IDW1). The experiment in a line: PfPK6 kinase inhibitors, biochemical, TCAMS library (AID 1159586). Particulars: recombinant PfPK6, Kinase-Glo ATP depletion luminescence.
Assay [7] concerns the target Protein kinase 7 (PK7), Plasmodium falciparum 3D7 (PF3D7_0213400) (UniProt Q7YTF7). The experiment in a line: inhibition of Plasmodium PK7 catalytic activity – biochemical, TCAMS antimalarial set, Kinase-Glo luminescence (AID 1159587). As to conditions: recombinant PfPK7, Kinase-Glo ATP depletion luminescence. Background: Kinase-Glo measures the ATP left after a reaction by luminescence.

Assay [8] concerns the target Calcium-dependent protein kinase 4 (Plasmodium falciparum (isolate 3D7)) (UniProt Q8IBS5). The experiment in a line: PfCDPK4 kinase inhibitors, biochemical, TCAMS library (AID 1159588; cut-off not given, nearly all actives have IC50 up to about 0.91 µM). Particulars: recombinant PfCDPK4, Kinase-Glo ATP depletion luminescence.

A number with no mark means an inactive call. For some of these results: Results with a measured potency or affinity are listed apart. The source made the active and inactive calls. Unless noted, how the calls were made is not given here.

Protein kinase 7 (PK7), Plasmodium falciparum 3D7 (PF3D7_0213400), sequence (Q7YTF7 1-343): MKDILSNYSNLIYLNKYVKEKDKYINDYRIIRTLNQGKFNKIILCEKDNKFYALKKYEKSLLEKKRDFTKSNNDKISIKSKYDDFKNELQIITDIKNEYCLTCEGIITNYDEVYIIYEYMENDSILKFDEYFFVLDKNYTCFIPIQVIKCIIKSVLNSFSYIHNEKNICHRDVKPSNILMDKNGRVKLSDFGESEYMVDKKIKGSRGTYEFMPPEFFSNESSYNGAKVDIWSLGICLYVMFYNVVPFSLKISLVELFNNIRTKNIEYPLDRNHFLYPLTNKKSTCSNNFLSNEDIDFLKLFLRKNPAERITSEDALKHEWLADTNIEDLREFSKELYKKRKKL
Calcium-dependent protein kinase 1 (Plasmodium falciparum (isolate 3D7)), sequence (P62344 whole entry, looked up): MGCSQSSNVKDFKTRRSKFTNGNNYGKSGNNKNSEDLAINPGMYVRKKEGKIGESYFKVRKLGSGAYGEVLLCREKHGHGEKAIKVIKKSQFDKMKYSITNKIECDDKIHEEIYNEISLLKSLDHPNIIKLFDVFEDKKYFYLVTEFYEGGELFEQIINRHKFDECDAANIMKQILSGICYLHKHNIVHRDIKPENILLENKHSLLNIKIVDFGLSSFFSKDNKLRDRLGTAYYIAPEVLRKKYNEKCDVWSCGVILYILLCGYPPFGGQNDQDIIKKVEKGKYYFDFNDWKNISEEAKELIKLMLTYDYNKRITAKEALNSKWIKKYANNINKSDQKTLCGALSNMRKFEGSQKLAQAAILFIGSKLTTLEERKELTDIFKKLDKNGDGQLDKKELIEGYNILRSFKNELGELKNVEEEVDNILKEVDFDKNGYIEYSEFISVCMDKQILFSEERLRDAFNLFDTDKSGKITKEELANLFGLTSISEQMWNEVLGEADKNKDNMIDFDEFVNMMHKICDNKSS
Calcium-dependent protein kinase 4 (Plasmodium falciparum (isolate 3D7)), sequence (Q8IBS5 whole entry, looked up): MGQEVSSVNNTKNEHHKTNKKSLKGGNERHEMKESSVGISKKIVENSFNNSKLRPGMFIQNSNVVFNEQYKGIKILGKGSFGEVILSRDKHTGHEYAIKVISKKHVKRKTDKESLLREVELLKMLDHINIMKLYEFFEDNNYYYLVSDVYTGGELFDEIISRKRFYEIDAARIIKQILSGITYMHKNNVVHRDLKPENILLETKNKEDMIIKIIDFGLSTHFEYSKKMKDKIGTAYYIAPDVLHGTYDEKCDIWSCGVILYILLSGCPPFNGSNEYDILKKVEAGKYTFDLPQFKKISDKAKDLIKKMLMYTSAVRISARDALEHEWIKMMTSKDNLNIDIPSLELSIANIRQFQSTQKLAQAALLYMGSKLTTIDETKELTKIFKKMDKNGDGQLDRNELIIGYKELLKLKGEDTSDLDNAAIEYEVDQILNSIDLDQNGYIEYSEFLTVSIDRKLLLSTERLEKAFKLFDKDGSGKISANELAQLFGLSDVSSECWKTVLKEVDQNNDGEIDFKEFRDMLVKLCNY
Plasmodium falciparum protein kinase 6 (PK6, PF3D7_1337100), sequence (Q8IDW1 1-305): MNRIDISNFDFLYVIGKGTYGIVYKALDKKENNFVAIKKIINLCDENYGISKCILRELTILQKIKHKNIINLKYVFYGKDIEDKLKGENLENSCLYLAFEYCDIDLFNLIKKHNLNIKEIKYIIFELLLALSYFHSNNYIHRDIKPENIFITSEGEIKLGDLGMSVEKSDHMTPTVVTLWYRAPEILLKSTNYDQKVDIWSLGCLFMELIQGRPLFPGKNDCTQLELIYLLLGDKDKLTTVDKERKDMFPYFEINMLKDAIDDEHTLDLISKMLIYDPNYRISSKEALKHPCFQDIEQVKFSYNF
L-lactate dehydrogenase (Plasmodium falciparum (isolate CDC / Honduras)), sequence (Q27743 whole entry, looked up): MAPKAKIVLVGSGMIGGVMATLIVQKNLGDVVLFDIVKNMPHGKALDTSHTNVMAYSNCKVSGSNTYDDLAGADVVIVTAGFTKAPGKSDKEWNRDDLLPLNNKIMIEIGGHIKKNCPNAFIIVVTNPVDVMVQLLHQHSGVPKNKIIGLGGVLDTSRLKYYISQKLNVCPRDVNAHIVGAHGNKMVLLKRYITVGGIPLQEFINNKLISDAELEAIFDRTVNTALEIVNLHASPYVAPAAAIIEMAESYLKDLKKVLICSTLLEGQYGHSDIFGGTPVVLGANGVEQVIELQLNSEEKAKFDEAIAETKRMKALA

Turning to `CC(C)(C)C(Cn1ccnc1)NCc1cn[nH]c1-c1ccc(-c2ccccc2)cc1` (stereo not given), the growth inhibition in assay [1] is 69% (active); in assay [4], 98% (active). Moreover, the values for the inhibition in assay [2] and in assay [3] were 15% and -2%, respectively. Also, the result in assay [5], in assay [6], in assay [7] and in assay [8] was inactive.
With `Cn1cncc1C(=O)Nc1ccc(-c2cccc(-c3nc4ccc(C(F)(F)F)cc4[nH]3)c2)cc1`, the growth inhibition is 3% in assay [1] and 100% (active) in assay [4]. Besides, the inhibition (as a rule, the change of the read-out against control, counted positive when it falls) in assay [2] is 34%; in assay [3] it was 4%. The outcome in assay [5], in assay [6], in assay [7] and in assay [8] was inactive.
As to `Cc1cc(N[C@@H](Cc2ccccc2)C(=O)NC2CCCC2)nc(Nc2ccccc2)n1`, the results for the growth inhibition in assay [1] and in assay [4] were 82% (active) and 100% (active), respectively. Moreover, the inhibition in assay [2] was 3%; in assay [3], 0%. Moreover, the result in assay [5], in assay [6], in assay [7] and in assay [8] was inactive.
As to `O=C(Nc1cccc(-c2cccc(CN3CCCC3)c2)c1)c1cccc(Cl)c1`, the growth inhibition is 30% in assay [1] and 89% (active) in assay [4]. Moreover, the inhibition is 44% in assay [2] and -2% in assay [3]. In addition, the outcome in assay [5], in assay [6], in assay [7] and in assay [8] was inactive.
For `Cc1ccc2c(OCCN3CCC(Cc4ccc5c(c4)NC(=O)CO5)CC3)cc(F)cc2n1`, the growth inhibition is 21% in assay [1] and 89% (active) in assay [4]. The inhibition in assay [2] was 24%; in assay [3] it was -2%. The outcome in assay [5], in assay [6], in assay [7] and in assay [8] was inactive.
`O=C(O)c1ccc(OCOCOc2ccc(C(=O)O)c(O)c2)cc1O`: the growth inhibition in assay [1] is 0%; in assay [4] it was 99% (active). For the same compound, the figures for the inhibition in assay [2] and in assay [3] were -2% and 6%, respectively. The result in assay [5], in assay [6], in assay [7] and in assay [8] was inactive.
Take `CCCN(CCC)CCCN(CCCN(CCC)CCC)c1cc(C)nc(Nc2ccc(Cl)cc2)n1`: the growth inhibition in assay [1] and in assay [4] was 101% (active) each time. In addition, the inhibition is 34% in assay [2] and -6% in assay [3]. For the same compound, the result in assay [5], in assay [6], in assay [7] and in assay [8] was inactive.
With `COc1ccc(NC(=O)[C@H](CC(C)C)Nc2cc(C)nc(NCCc3ccccc3)n2)cc1`, the growth inhibition was 74% (active) in assay [1] and 101% (active) in assay [4]. In addition, the inhibition in assay [2] was 13%; in assay [3] it was -2%. The result in assay [5], in assay [6], in assay [7] and in assay [8] was inactive.
`Cn1cncc1C(=O)NC1CCN(c2ccnc(Nc3ccc(F)cc3)n2)C1` (stereo not given): the growth inhibition in assay [1] was 83% (active); in assay [4], 97% (active). For the same compound, the inhibition is 2% in assay [2] and -7% in assay [3]. The outcome in assay [5], in assay [6], in assay [7] and in assay [8] was inactive.
Take `Cc1ccccc1Nc1nc(NCCc2ccccc2)nc2ccccc12`: the growth inhibition in assay [1] was 18%; in assay [4] it was 82% (active). The inhibition in assay [2] is 32%; in assay [3], -1%. For the same compound, the outcome in assay [5], in assay [6], in assay [7] and in assay [8] was inactive.
For the compound `COc1cc2[nH]c(-c3ccc(O)cc3)c(C)c(=O)c2c(OC)c1OC`, the results for the growth inhibition in assay [1] and in assay [4] were 94% (active) and 100% (active), respectively. Further, the inhibition in assay [2] is 1%; in assay [3] it was 0%. The result in assay [5], in assay [6], in assay [7] and in assay [8] was inactive.
Regarding `c1ccc(-c2cc(NCCNc3cc(-c4ccccc4)nc4ccccc34)c3ccccc3n2)cc1`, the growth inhibition in assay [1] is 11%; in assay [4], 99% (active). Besides, the inhibition is -2% in assay [2] and 0% in assay [3]. Besides, the result in assay [5], in assay [6], in assay [7] and in assay [8] was inactive.
For `Cn1cnc(CCNC(=O)c2ccc(-c3ccc(-c4nc5ccc(C(F)(F)F)cc5[nH]4)s3)cc2)c1`, the results for the growth inhibition in assay [1] and in assay [4] were 99% (active) and 102% (active), respectively. In addition, the inhibition was 75% (active) in assay [2] and -2% in assay [3]. Besides, the result in assay [5], in assay [6], in assay [7] and in assay [8] was inactive.
On to `CCN1CCC(N(Cc2ccc(-c3ccc(C(F)(F)F)cc3)cc2)C(=O)Cn2c(CCc3cccc(F)c3F)cc(=O)c3ccc(OCc4ccccc4)cc32)CC1`, for which the growth inhibition was 86% (active) in assay [1] and 102% (active) in assay [4]. In addition, the values for the inhibition in assay [2] and in assay [3] were 60% (active) and 3%, respectively. Besides, the result in assay [5], in assay [6], in assay [7] and in assay [8] was inactive.
As for `CCCN1CCN(c2ccccc2NS(=O)(=O)c2ccc(C(=O)Nc3ccc(Cl)cc3)cc2)CC1`, the growth inhibition in assay [1] was 9%; in assay [4], 84% (active). Further, the results for the inhibition in assay [2] and in assay [3] were 17% and -2%, respectively. The outcome in assay [5], in assay [6], in assay [7] and in assay [8] was inactive.
Take `Cc1ccc(C(C)C)cc1CON1C(N)=NC(N)=NC1(C)C`: the growth inhibition in assay [1] was 92% (active); in assay [4] it was 94% (active). Moreover, the inhibition is 66% (active) in assay [2] and -3% in assay [3]. In addition, the outcome in assay [5], in assay [6], in assay [7] and in assay [8] was inactive.
For `O=C(NC1CC1)c1ccc(N2CCC(COc3cccc(F)c3)CC2)nc1`, the growth inhibition in assay [1] is 88% (active); in assay [4] it was 89% (active). Besides, the inhibition in assay [2] was 0%; in assay [3] it was 4%. The result in assay [5], in assay [6], in assay [7] and in assay [8] was inactive.
`O=C(C=NO)Nc1ccccc1[N+](=O)[O-]`: the growth inhibition in assay [1] is -2%; in assay [4], 99% (active). The values for the inhibition in assay [2] and in assay [3] were -14% and -2%, respectively. Further, the result in assay [5], in assay [6], in assay [7] and in assay [8] was inactive.
Turning to `Cn1c(Sc2ncnc3sccc23)nc2ccccc21`, the growth inhibition in assay [1] and in assay [4] was 100% (active) in each case. Moreover, the inhibition was -12% in assay [2] and 5% in assay [3]. Besides, the outcome in assay [5], in assay [6], in assay [7] and in assay [8] was inactive.
For `CCCC(CNCc1cccc(C)c1)CNc1cc(=O)c2ccccc2[nH]1` (stereo not given), the growth inhibition in assay [1] is 89% (active); in assay [4], 99% (active). The inhibition in assay [2] was -2%; in assay [3], -7%. Moreover, the result in assay [5], in assay [6], in assay [7] and in assay [8] was inactive.
